Assay outcomes from PubChem.
The list is not random: actives were taken first. Their share in the collection is about 5.2%.
Sfp inh: qHTS Assay for Inhibitors of Bacillus subtilis Sfp phosphopantetheinyl transferase (PPTase). Biochemical Sfp PPTase activity, qHTS. Potency, µM, for the others: largest response in the series, negative = inhibition, hits mostly inhibitors. 310,000 tested, 3.5% active. AID 1490, 2009;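 also: the enzyme is Sfp with the accession as filed and its product quenches rhodamine fluorescence; potency is read from the fitted curve at half-maximal effect; 0% = enzyme reaction without inhibitor and -100% = no enzyme wells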
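Step 1, compound plus 15 nM Sfp-PPTase, 15 min, room temperature. Step 2, add rhodamine-CoA (5 uM) and BHQ-2-YbbR (12.5 uM). Step 3, read 525/598 nm fluorescence at 0 and 30 min.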
Tau fluor counter: Counterscreen qHTS for Inhibitors of Tau Fibril Formation, Fluorescence Polarization; AID 1463, 2008; 280,000 tested, 0.93% active; Potency, µM (top dose mostly 57.7 µM), for the others: at the top dose activity change, negative = decrease; tau K18 P301L Alexa594 fluorescence, heparin fibrillization; also: potency is read from the fitted curve at half-maximal effect; nearly all actives have a fitted effect of over 55% in size
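Human tau K18 P301L (15 uM unlabeled, 0.24 uM Alexa 594-labeled) in 100 mM sodium acetate pH 7 with 20 uM heparin, 6 hr at 37 C. ThT 30 uM added, 1 hr ambient; Alexa 594 FP and total fluorescence read at 555/632 nm.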
FBPA coupling cs: qHTS Assay for Inhibitors of Fructose-1,6-bisphosphate Aldolase from Giardia Lamblia: Coupling assay counterscreen; activity change, negative = inhibition, % at 58.2 µM, hits read low; 290,000 tested, 0.67% active; AID 2472, 2010; coupling enzyme system counterscreen, AmpLite Red fluorescence; in the data active = activity change below about -30%
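Coupling enzymes only (glyceraldehyde-3-phosphate) + compound, at 57.5 uM final, 10 min RT; add substrate/coupling/AmpLite Red mix, 20 min RT; fluorescence ex 525/em 598 nm. Actives flag coupling-system interference.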
Tau FP inhib: qHTS for Inhibitors of Tau Fibril Formation, Fluorescence Polarization | K18 P301L tau heparin fibrillization, Alexa594 FP, 6 h | Potency, µM (doses to about 57.7 µM), for the others: at the top dose activity, negative = inhibition, usual class: inhibitors | AID 1468, 2008 | 280,000 tested, 0.39% active | Microtubule-associated protein tau (Homo sapiens), P10636; also: potency is read from the fitted curve at half-maximal effect; nearly all actives have a fitted effect of over 55% in size
Target sequence (P10636 561-689 P618L limits assumed): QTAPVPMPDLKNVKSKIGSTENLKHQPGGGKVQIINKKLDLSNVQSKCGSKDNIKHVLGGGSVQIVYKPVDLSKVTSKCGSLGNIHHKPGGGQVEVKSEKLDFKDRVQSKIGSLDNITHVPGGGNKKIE
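Recombinant K18 P301L […], labeled with Alexa 594 at 0.24 uM over 15 uM unlabeled; heparin inducer 20 uM final; 37 C, 6 hr; FP endpoint.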
Tau fibril ThT: qHTS for Inhibitors of Tau Fibril Formation, Thioflavin T Binding. Microtubule-associated protein tau (Homo sapiens), P10636. recombinant tau K18 P301L (four-repeat tau fragment), heparin-induced fibrillization, ThT fluorescence. Potency, µM (doses to about 57.4 µM), without a hit: top-dose activity, negative = inhibition, most hits filed as inhibitors. 270,000 tested, 2.1% active; also: potency is read from the fitted curve at half-maximal effect; nearly all actives have a fitted effect of over 55% in size
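Tau K18 P301L fragment (15 uM unlabeled plus 0.24 uM Alexa 594-labeled) in 100 mM sodium acetate pH 7 with compound, fibrillization induced by 20 uM heparin for 6 hr at 37 C. Thioflavin T (30 uM) added, fluorescence read after 1 hr (ex 450, em 510 nm).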
An asterisk follows results filed as active; [ ] = another dose, or the depositor's remark. Unless noted, calls follow the shape of the dose curve; as a rule, active = well fitted curve in the direction sought with a large enough effect; inconclusive = small, poorly fitted or top-dose-only effect, or another doubt; inactive = no such curve, though single readings can be large; an effect the other way counts as inactive or inconclusive. Unless noted, % is scaled to controls: 0 for no effect and ±100 for the full control effect.

COc1ccccc1NC(=O)CSc1ncc2c(n1)-c1ccccc1N(Cc1ccccc1C)S2(=O)=O was read as Tau fluor counter -27.5%, Tau FP inhib inconclusive and Tau fibril ThT -18.0%.
Screening CCOCCc1nnc(NC(=O)C(=O)c2cc(C)n(-c3cccc(C)c3)c2C)s1 returned Tau fluor counter -13.8%, Tau FP inhib -12.3% and Tau fibril ThT 4.0%.
Screening CCCCN(C)S(=O)(=O)c1cc(-c2cc(C)no2)ccc1C returned Tau fluor counter -28.9%, Tau FP inhib -9.7% and Tau fibril ThT inconclusive.
Screening CCCCCNC(=O)c1ccc2c(=O)n(CCCN3CCCC3=O)c(=S)[nH]c2c1 returned Sfp inh -14.3%, Tau fluor counter -9.6%, FBPA coupling cs -0.2, Tau FP inhib -6.7% and Tau fibril ThT -3.0%.
`O=C(C[n+]1ccc(C(=O)N/N=C/c2ccc(OCc3ccccc3)cc2)cc1)c1ccccc1` gave Sfp inh inconclusive, Tau fluor counter inconclusive, FBPA coupling cs -1.9, Tau FP inhib 0.4% and Tau fibril ThT 6.31µM*.
CN(Cc1ccccc1)c1nc2c(S(=O)(=O)c3cccc(Cl)c3)nnn2c2ccsc12 was read as Tau fluor counter -17.1%, Tau FP inhib -12.7% and Tau fibril ThT -2.0%.
Screening O=C(Nc1ccc(OC(F)F)c(Cl)c1)C(c1ccccc1)c1ccccc1 returned Sfp inh 29.8%, Tau fluor counter inconclusive, FBPA coupling cs -2.3, Tau FP inhib 28.2µM* and Tau fibril ThT 6.2%.
O=C1ON=C(c2ccccc2)/C1=C/c1ccccc1 was read as Sfp inh 44.7µM* and FBPA coupling cs 6.9.
C[C@@H]1C(SC2Cn3cnc[n+]3C2)=C(C(=O)[O-])N2C(=O)[C@H]([C@@H](C)O)[C@@H]12 (stereo partly drawn) was read as Sfp inh 23.7%.
CCc1ccc(NC(=O)C2CCN(c3nnc(-n4c(C)ccc4C)s3)CC2)cc1 was read as Tau fluor counter -18.2%, Tau FP inhib -12.9% and Tau fibril ThT -17.4%.
For Cc1ccc(/C=C2/C(=O)ON=C2c2ccccc2)o1 the results were Sfp inh 14.1µM*, Tau fluor counter -21.7%, FBPA coupling cs 0.8, Tau FP inhib -0.7% and Tau fibril ThT inconclusive.
For c1ccc(SCc2nc(-c3ccncc3)n[nH]2)nc1 the results were Sfp inh -7.9%, Tau fluor counter 7.1%, FBPA coupling cs 5.3, Tau FP inhib 5.4% and Tau fibril ThT 4.6%.
Screening CCCCCC(=O)Nc1nnn(CCC)n1 returned Sfp inh 5.7%, Tau fluor counter 0.1%, FBPA coupling cs 2.7, Tau FP inhib 2.6% and Tau fibril ThT -5.0%.
Screening CC(C)C[C@H](NC(=O)[C@H](Cc1cnc[nH]1)NC(=O)[C@@H](N)Cc1cnc[nH]1)C(=O)NCC(=O)NCC(=O)N[C@@H](C)C(=O)N[C@@H](CCCCN)C(=O)N[C@@H](CCC(N)=O)C(=O)N[C@@H](C)C(=O)NCC(=O)N[C@@H](CC(=O)O)C(=O)N[C@H](C(=O)O)C(C)C returned Sfp inh 19.8% and FBPA coupling cs -3.7.
For CCOC(=O)CNC(=O)CSc1nc(-c2ccc(OC)cc2)ns1 the results were Sfp inh 39.8µM*, Tau fluor counter 1.0%, FBPA coupling cs -1.4, Tau FP inhib -1.4% and Tau fibril ThT -2.9%.
CCCN1CCN(CC(O)COC(c2ccc(OC)cc2)c2ccc(OC)cc2)CC1 (stereo not drawn) was read as Sfp inh 44.7µM* and FBPA coupling cs -2.2.
c1ccc2nc3c(nc2c1)c1ccccc1n3CCN1CCOCC1 was read as Sfp inh 1.6%, Tau fluor counter -12.0%, FBPA coupling cs -5.2, Tau FP inhib -20.1% and Tau fibril ThT -16.2%.
For OCCOCCOCCO the results were Sfp inh 14.4%.
`Cn1cc(C(=O)NCc2ccccc2)c(=O)c2cc(S(=O)(=O)N3CCOCC3)ccc21` gave Tau fluor counter -6.5%, Tau FP inhib -8.6% and Tau fibril ThT 8.4%.
Screening NC(=O)c1ccc(NC(=O)COC(=O)c2c3c(nc4ccccc24)/C(=C\c2cccs2)CCC3)cc1 returned Sfp inh 9.0%, Tau fluor counter inconclusive, FBPA coupling cs 0.9, Tau FP inhib 4.47µM* and Tau fibril ThT -10.2%.
Screening CCN1CCN(c2nc3c(S(=O)(=O)c4ccc(Br)cc4)nnn3c3ccsc23)CC1 returned Tau fluor counter -18.9%, Tau FP inhib -17.1% and Tau fibril ThT -10.9%.
CC1=Nc2nc(N3CCCCC3)c(C#N)c3c4c(nc(c23)N1)N(c1ccc(C(C)C)cc1)C(=O)C4 was read as Sfp inh inconclusive, Tau fluor counter -29.9%, FBPA coupling cs 0.0, Tau FP inhib inconclusive and Tau fibril ThT 12.6µM*.
For CCOc1ccccc1C1C(C#N)=C(N)SC(N)=C1C#N the results were Sfp inh 44.7µM*, Tau fluor counter -17.0%, FBPA coupling cs -31.3*, Tau FP inhib -4.6% and Tau fibril ThT inconclusive.
For CCS(=O)(=O)C1=NN2C(=N)/C(=C\c3ccc(SCc4ccco4)o3)C(=O)N=C2S1 the results were Sfp inh 20µM*, Tau fluor counter inconclusive, FBPA coupling cs 4.8, Tau FP inhib -21.2% and Tau fibril ThT 14.1µM*.
`COc1ccc(N2CCN(c3ccc(C(N)=O)cc3[N+](=O)[O-])CC2)cc1` gave Sfp inh -17.4%, Tau fluor counter inconclusive, FBPA coupling cs 0.0, Tau FP inhib 1.3% and Tau fibril ThT 4.47µM*.
For Cc1oc(C(C)(C)C)cc1C(=O)NC(Cc1ccccc1)C(=O)O (stereo not drawn) the results were Sfp inh 19.6%, Tau fluor counter 1.2%, FBPA coupling cs 11.2, Tau FP inhib -0.8% and Tau fibril ThT 4.6%.
`Nc1ccc2nc(CN3CCOCC3)[nH]c2c1` gave Sfp inh -29.2%, Tau fluor counter -10.1%, FBPA coupling cs -32.4*, Tau FP inhib -0.9% and Tau fibril ThT inconclusive.
CCOC(=O)c1ccc(NC(=O)CC2Sc3ncnn3C2=O)cc1 (stereo not drawn) was read as Sfp inh 22.4µM*, Tau fluor counter -3.6%, FBPA coupling cs -7.1, Tau FP inhib 4.7% and Tau fibril ThT inconclusive.
For C/C=C1\COC(C(=O)NCc2cccc(OC)c2OC)(C(F)(F)F)C=C1C=C(C)C (stereo not drawn) the results were Sfp inh -4.6% and FBPA coupling cs 2.8.
Screening O=C(O)c1ccc(/C=N/n2cc(-c3ccccc3)[nH]c2=S)cc1 returned Sfp inh 17.8µM*, Tau fluor counter -14.2%, FBPA coupling cs 3.3, Tau FP inhib 1.5% and Tau fibril ThT inconclusive.
